# Source: the supplement of paper PMC8728848
# The entries come from a sample that favours the strongest signals as a whole.
# B1: rCnSL-proA (Clitocybe nebularis) (protein)
# chain: AAFFSLVVLLALLPFGIHASALPSTELTPRVNPNLPGPNDVFVGFRGTNNIVGAIYEKDGIKDTPLNNGADAEMGPGSYITDGLFTARIFASGSAGNNPGTTATVCKIYASGVQWRGAPKGYIPVAYFGNGPTAEQRRQTYLRTLGLPGTAIRFGNLNTNPGQGPTAPRQMVVPPGPLRSLLKASCFPAADTRLPQTLHYFEKRVDWNIITAADSQTWGH
# Assays:
# Test in all cases: glycan array binding signal (z-score within array); higher = stronger binding
# Settings in all cases: glycan notation: IUPAC condensed, linker removed
# [1] = molecular target: Gal(b1-4)GlcNAc(b1-3)Gal(b1-4)GlcNAc(b1-3)GalNAc
# Summary of the method: (§1)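 The Consortium for Functional Glycomics database supplied 3228 glycan arrays, of which those lacking an available protein sequence were dropped. The binding signal, a within-array Z-score, was averaged across arrays of the same protein sequence and across linkers. Negative scores can be read as non-binding.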
# [2] = molecular target: Gal(b1-4)GlcNAc(b1-3)[Fuc(a1-3)GlcNAc(b1-6)]Gal(b1-4)Glc
# Summary of the method: as §1
# Gal(b1-4)GlcNAc6P = molecular target: Gal(b1-4)GlcNAc6P
# Summary of the method: as §1
# Gal6S(b1-4)Glc = molecular target: Gal6S(b1-4)Glc
# Summary of the method: as §1
# [3] = molecular target: GalNAc(a1-3)GalNAc(b1-3)Gal(a1-4)Gal(b1-4)Glc
# Summary of the method: as §1
# [4] = molecular target: GalNAc(b1-3)Gal(a1-6)Gal(b1-4)Glc
# Summary of the method: as §1
# [5] = molecular target: GalNAc(b1-4)GlcNAc(b1-2)Man(a1-3)[GalNAc(b1-4)GlcNAc(b1-2)Man(a1-6)]Man(b1-4)GlcNAc(b1-4)GlcNAc
# Summary of the method: as §1
# [6] = molecular target: GlcNAc(b1-3)Gal(b1-4)GlcNAc(b1-2)Man(a1-3)[GlcNAc(b1-3)Gal(b1-4)GlcNAc(b1-2)Man(a1-6)]Man(b1-4)GlcNAc(b1-4)GlcNAc
# Summary of the method: as §1
# [7] = molecular target: GlcNAc(b1-3)Gal(b1-4)GlcNAc(b1-3)Gal(b1-4)GlcNAc(b1-3)Gal(b1-4)GlcNAc(b1-2)Man(a1-3)[GlcNAc(b1-3)Gal(b1-4)GlcNAc(b1-3)Gal(b1-4)GlcNAc(b1-3)Gal(b1-4)GlcNAc(b1-2)Man(a1-6)]Man(b1-4)GlcNAc(b1-4)GlcNAc
# Summary of the method: as §1
# [8] = molecular target: GlcNAc(b1-3)Gal(b1-4)GlcNAc(b1-3)Gal(b1-4)GlcNAc(b1-3)Gal(b1-4)GlcNAc(b1-2)Man(a1-3)[GlcNAc(b1-3)Gal(b1-4)GlcNAc(b1-3)Gal(b1-4)GlcNAc(b1-3)Gal(b1-4)GlcNAc(b1-2)Man(a1-6)]Man(b1-4)GlcNAc(b1-4)[Fuc(a1-6)]GlcNAc
# Summary of the method: as §1
# [9] = molecular target: GlcNAc(b1-3)[GlcNAc(b1-6)]Gal(b1-4)GlcNAc
# Summary of the method: as §1
# [10] = molecular target: GlcNAc(b1-4)GlcNAc(b1-4)GlcNAc
# Summary of the method: as §1
# [11] = molecular target: GlcNAc(b1-4)[GlcNAc(b1-6)]GalNAc
# Summary of the method: as §1
# [12] = molecular target: GlcNAc(b1-6)Gal(b1-4)GlcNAc
# Summary of the method: as §1
# [13] = molecular target: Man(a1-3)[Man(a1-6)]Man(a1-6)[Man(a1-3)]Man(b1-4)GlcNAc(b1-4)GlcNAc
# Summary of the method: as §1
# [14] = molecular target: Neu5Ac(a2-3)Gal(b1-3)GalNAc
# Summary of the method: as §1
# [15] = molecular target: Neu5Ac(a2-3)Gal(b1-3)GlcNAc(b1-2)Man(a1-3)[Neu5Ac(a2-3)Gal(b1-3)GlcNAc(b1-2)Man(a1-6)]Man(b1-4)GlcNAc(b1-4)GlcNAc
# Summary of the method: as §1
# [16] = molecular target: Neu5Ac(a2-3)Gal(b1-3)GlcNAc(b1-6)GalNAc
# Summary of the method: as §1
# [17] = molecular target: Neu5Ac(a2-3)Gal(b1-3)[Fuc(a1-4)]GlcNAc(b1-3)Gal(b1-4)[Fuc(a1-3)]GlcNAc
# Summary of the method: as §1
# [18] = molecular target: Neu5Ac(a2-3)Gal(b1-4)GlcNAc(b1-3)Gal(b1-4)GlcNAc(b1-3)Gal(b1-4)GlcNAc(b1-2)Man(a1-3)[Neu5Ac(a2-3)Gal(b1-4)GlcNAc(b1-3)Gal(b1-4)GlcNAc(b1-3)Gal(b1-4)GlcNAc(b1-2)Man(a1-6)]GalNAc
# Summary of the method: as §1
# [19] = molecular target: Neu5Ac(a2-3)Gal(b1-4)GlcNAc(b1-6)[Neu5Ac(a2-3)Gal(b1-3)]GalNAc
# Summary of the method: as §1
# [20] = molecular target: Neu5Ac(a2-3)Gal6S(b1-4)[Fuc(a1-3)]GlcNAc
# Summary of the method: as §1
# Neu5Ac(a2-6)Gal(b1-4)Glc = molecular target: Neu5Ac(a2-6)Gal(b1-4)Glc
# Summary of the method: as §1
# [21] = molecular target: Neu5Ac(a2-6)Gal(b1-4)GlcNAc(b1-2)Man(a1-3)[Man(a1-6)]Man(b1-4)GlcNAc(b1-4)GlcNAc
# Summary of the method: as §1
# [22] = molecular target: Neu5Ac(a2-6)Gal(b1-4)GlcNAc(b1-3)Gal(b1-4)GlcNAc
# Summary of the method: as §1
# [23] = molecular target: Neu5Ac(a2-6)Gal(b1-4)GlcNAc(b1-6)[Gal(b1-3)]GalNAc
# Summary of the method: as §1
# [24] = molecular target: Neu5Ac(a2-8)Neu5Ac(a2-8)Neu5Ac(a2-3)Gal(b1-4)Glc
# Summary of the method: as §1
# [25] = molecular target: Neu5Gc(a2-6)Gal(b1-4)GlcNAc
# Summary of the method: as §1
binder,measurement,setting,value
B1,glycan array binding signal (z-score),[1],1.57
same,glycan array binding signal (z-score),[2],0.661
same,glycan array binding signal (z-score),Gal(b1-4)GlcNAc6P,-1.27
same,glycan array binding signal (z-score),Gal6S(b1-4)Glc,-0.662
same,glycan array binding signal (z-score),[3],-0.574
same,glycan array binding signal (z-score),[4],0.329
same,glycan array binding signal (z-score),[5],3.42
same,glycan array binding signal (z-score),[6],0.077
same,glycan array binding signal (z-score),[7],-0.215
same,glycan array binding signal (z-score),[8],0.698
same,glycan array binding signal (z-score),[9],-0.723
same,glycan array binding signal (z-score),[10],-0.208
same,glycan array binding signal (z-score),[11],-0.002
same,glycan array binding signal (z-score),[12],-0.312
same,glycan array binding signal (z-score),[13],0.14
same,glycan array binding signal (z-score),[14],-0.476
same,glycan array binding signal (z-score),[15],5.37
same,glycan array binding signal (z-score),[16],0.201
same,glycan array binding signal (z-score),[17],-0.238
same,glycan array binding signal (z-score),[18],4.1
same,glycan array binding signal (z-score),[19],-0.211
same,glycan array binding signal (z-score),[20],-0.672
same,glycan array binding signal (z-score),Neu5Ac(a2-6)Gal(b1-4)Glc,-0.233
same,glycan array binding signal (z-score),[21],-0.337
same,glycan array binding signal (z-score),[22],-0.269
same,glycan array binding signal (z-score),[23],-0.387
same,glycan array binding signal (z-score),[24],-0.436
same,glycan array binding signal (z-score),[25],-0.088
